# Active and inactive are the calls of the source. Rule for the calls: active = hit-call score of the fitted dose curve at least 0.9, where 1 is the maximum; inactive = score below 0.9.
# Key:
# [1] = read-out: Tumor necrosis factor receptor superfamily member 6 (Homo sapiens) (UniProt P25445); test: LTEA_HepaRG_FAS: Life Technologies and Expression Analysis (LTEA) Assay for Fas cell surface death receptor (FAS) using HepaRG (AID 2283447); settings: mRNA level, 48 h; actives raise or lower the signal
# In short: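 FAS transcript level was measured by TaqMan qRT-PCR against three housekeeping genes after 48 h chemical exposure. Cells were HepaRG, 0.5% DMSO vehicle, with a top concentration of 100 uM and half-log dilutions over eight points, in duplicate.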
# [2] = read-out: Fatty acid synthase (Homo sapiens) (UniProt P49327); test: LTEA_HepaRG_FASN: Life Technologies and Expression Analysis (LTEA) Assay for Fatty Acid Synthase (FASN) using HepaRG (AID 2283448); settings: mRNA level, 48 h; actives raise or lower the signal;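 for AC50: differentiated human HepaRG liver cells in serum-free induction medium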
# In short: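 Differentiated HepaRG cells in serum-free induction medium exposed 48 h in duplicate to eight half-log concentrations, top 100 uM, 0.5% DMSO. FASN mRNA by qRT-PCR normalised to ACTB, GAPDH, POLR2A; bidirectional fit versus DMSO.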
# Sequence of Fatty acid synthase (Homo sapiens) (P49327 whole entry, looked up): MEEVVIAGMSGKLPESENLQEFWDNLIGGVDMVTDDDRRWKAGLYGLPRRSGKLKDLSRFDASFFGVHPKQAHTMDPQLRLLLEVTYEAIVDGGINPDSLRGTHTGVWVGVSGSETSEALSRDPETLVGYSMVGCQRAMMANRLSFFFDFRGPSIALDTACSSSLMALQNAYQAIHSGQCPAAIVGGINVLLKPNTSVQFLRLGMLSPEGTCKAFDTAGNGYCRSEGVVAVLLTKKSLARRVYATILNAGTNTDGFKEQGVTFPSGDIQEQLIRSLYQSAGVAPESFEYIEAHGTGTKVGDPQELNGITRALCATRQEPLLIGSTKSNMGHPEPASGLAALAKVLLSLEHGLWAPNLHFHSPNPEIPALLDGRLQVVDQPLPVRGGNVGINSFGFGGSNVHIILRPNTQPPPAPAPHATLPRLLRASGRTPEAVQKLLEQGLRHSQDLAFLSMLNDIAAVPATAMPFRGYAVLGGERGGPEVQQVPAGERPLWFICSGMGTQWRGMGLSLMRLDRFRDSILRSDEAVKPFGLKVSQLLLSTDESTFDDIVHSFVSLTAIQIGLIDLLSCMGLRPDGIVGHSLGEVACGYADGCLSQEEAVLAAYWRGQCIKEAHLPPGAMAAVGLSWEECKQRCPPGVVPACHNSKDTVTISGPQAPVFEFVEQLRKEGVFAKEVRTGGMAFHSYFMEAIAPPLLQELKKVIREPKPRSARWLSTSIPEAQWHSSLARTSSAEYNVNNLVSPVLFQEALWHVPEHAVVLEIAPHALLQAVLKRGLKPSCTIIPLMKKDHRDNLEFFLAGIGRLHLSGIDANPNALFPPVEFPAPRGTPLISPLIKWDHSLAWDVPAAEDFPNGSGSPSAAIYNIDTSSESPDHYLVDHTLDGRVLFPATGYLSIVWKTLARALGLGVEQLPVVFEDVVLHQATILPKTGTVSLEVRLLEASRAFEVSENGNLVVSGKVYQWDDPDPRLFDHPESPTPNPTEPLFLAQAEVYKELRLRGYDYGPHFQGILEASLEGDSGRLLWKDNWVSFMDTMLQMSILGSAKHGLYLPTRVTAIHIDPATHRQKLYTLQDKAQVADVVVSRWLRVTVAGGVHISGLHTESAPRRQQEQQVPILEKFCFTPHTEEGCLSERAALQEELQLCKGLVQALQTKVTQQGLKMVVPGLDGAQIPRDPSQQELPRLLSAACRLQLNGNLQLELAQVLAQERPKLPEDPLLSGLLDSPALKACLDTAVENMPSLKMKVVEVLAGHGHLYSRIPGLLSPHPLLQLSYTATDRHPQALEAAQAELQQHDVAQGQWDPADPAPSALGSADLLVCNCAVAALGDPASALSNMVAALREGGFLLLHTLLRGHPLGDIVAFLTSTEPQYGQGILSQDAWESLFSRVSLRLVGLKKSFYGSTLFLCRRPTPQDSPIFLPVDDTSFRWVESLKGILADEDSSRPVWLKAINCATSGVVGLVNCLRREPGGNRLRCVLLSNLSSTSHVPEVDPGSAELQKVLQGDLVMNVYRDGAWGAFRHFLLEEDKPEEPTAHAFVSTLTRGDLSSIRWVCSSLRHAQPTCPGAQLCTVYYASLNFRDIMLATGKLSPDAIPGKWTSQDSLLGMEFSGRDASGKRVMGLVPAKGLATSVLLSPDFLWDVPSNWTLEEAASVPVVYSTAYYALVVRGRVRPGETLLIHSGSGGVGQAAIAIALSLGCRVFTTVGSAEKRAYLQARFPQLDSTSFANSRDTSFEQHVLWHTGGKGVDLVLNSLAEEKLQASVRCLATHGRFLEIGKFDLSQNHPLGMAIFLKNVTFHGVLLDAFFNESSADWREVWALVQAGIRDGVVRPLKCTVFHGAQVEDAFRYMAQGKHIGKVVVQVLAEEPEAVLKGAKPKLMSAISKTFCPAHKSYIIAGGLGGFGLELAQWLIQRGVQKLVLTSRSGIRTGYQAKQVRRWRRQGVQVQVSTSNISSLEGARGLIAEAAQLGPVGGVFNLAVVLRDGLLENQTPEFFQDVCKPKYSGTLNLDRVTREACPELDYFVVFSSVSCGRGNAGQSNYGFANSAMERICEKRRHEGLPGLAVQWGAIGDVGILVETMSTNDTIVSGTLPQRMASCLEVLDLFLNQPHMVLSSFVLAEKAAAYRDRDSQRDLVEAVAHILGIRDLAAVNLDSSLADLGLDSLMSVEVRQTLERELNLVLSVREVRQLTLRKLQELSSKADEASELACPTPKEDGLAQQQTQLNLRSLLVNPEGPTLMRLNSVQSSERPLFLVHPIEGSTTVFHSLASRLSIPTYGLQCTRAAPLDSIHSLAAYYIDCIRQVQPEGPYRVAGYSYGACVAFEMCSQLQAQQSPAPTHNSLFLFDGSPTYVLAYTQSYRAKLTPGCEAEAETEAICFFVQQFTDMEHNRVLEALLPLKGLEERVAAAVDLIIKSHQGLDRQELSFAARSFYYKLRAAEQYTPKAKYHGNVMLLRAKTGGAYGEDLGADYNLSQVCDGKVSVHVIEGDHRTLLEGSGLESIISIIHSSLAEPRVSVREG
smiles,measurement,setting,value
O=c1n(Cl)c(=O)n(Cl)c(=O)n1Cl,outcome,[1],inactive
same,outcome,[2],inactive
COC(=O)NS(=O)(=O)c1ccc(N)cc1,outcome,[1],inactive
same,outcome,[2],inactive
CCOP(=O)(OCC)Oc1nc(Cl)c(Cl)cc1Cl,outcome,[1],inactive
same,AC50,[2],60.2 µM (active)
CCNC(=O)NC(=O)C(C#N)=NOC,outcome,[2],inactive
C=C(C)CN(CC)c1c([N+](=O)[O-])cc(C(F)(F)F)cc1[N+](=O)[O-],outcome,[1],inactive
same,outcome,[2],inactive
OC(c1ccc(Cl)cc1)(c1ccc(Cl)cc1)C(Cl)(Cl)Cl,AC50,[1],50 µM (active)
same,AC50,[2],34.8 µM (active)
CSC(=O)c1c(C(F)F)nc(C(F)(F)F)c(C(=O)SC)c1CC(C)C,outcome,[1],inactive
same,outcome,[2],inactive
CS(=O)(=O)c1cc(C(F)(F)F)ccc1C(=O)c1cnoc1C1CC1,outcome,[1],inactive
same,outcome,[2],inactive
CCCCOCN(C(=O)CCl)c1c(CC)cccc1CC,outcome,[1],inactive
same,outcome,[2],inactive
CC(C)=CC1C(C(=O)OCc2coc(Cc3ccccc3)c2)C1(C)C (stereo unspecified),outcome,[1],inactive
same,outcome,[2],inactive
CC1(C)C(C(=O)OC(C#N)c2cccc(Oc3ccccc3)c2)C1(C)C (stereo unspecified),outcome,[1],inactive
same,outcome,[2],inactive

# — PubChem BioAssay (EPA / NIEHS)
